Records with an inconclusive call do not appear. Activity calls are given as the source filed them. Unless noted, calls come from the whole dose curve; as a rule, active = well fitted curve in the direction sought with a large enough effect in the repeat runs; inconclusive = weak or mixed curves; inactive = no such curve, though single readings can be large; an effect the other way counts as inactive or inconclusive.
How the values were obtained:
[1] = qHTS assay for small molecules that induce genotoxicity in human embryonic kidney cells expressing luciferase-tagged ATAD5 (AID 651632); note: nearly all actives have a fitted effect of over 15% in size
Summary of the method: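 Luminescence read-out: after 16 hr compound exposure at 37C, ATAD5-luciferase HEK293T cells received Amplite, 30 min RT, then CCD imaging. A rise in signal marks genotoxic stress.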

[2] = qHTS assay for small molecule agonists of the p53 signaling pathway - cell viability (AID 651633; calls by dose curve;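 note: p53RE-bla HCT reporter cells with a stable beta-lactamase p53 reporter; series mostly up to about 83 µM; nearly all actives have a fitted effect of over 30% in size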)
Summary of the method: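 p53RE-bla cells, seeded at 4,000 per well and rested 5 h at 37 C/5% CO2, received compounds in DMSO for 16 h at 37 C. CellTiter-Glo was then added, and luminescence was read after 30 min at room temperature to gauge cytotoxicity.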

[3] = qHTS assay for small molecules that induce genotoxicity in human embryonic kidney cells expressing luciferase-tagged ATAD5 - cell viability (AID 651634; calls by dose curve; note: nearly all actives have a fitted effect of over 25% in size)
Summary of the method: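 HEK293T ATAD5-luc cells, 2,000/well; compound 15.5 hr, 37C/5% CO2; CellTiter-Fluor 30 min, 37C; fluorescence read.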

[4] = qHTS assay for small molecule disruptors of the mitochondrial membrane potential - cell viability (AID 720634; calls by dose curve;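 note: human HepG2 liver cancer cells; series mostly up to about 83 µM; nearly all actives have a fitted effect of over 20% in size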)
Summary of the method: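 Luminescence from CellTiter-Glo (ATP content) gave viability in HepG2 cells, read in the same wells as the MMP dye assay after 1 hr compound exposure at 37 C.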

[5] = qHTS assay for small molecule disruptors of the mitochondrial membrane potential (AID 720635); note: potency is the fitted concentration of half-maximal effect
Summary of the method: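 HepG2 cells (2,000/well) attached overnight at 37C, then took compound for 1 hr at 37C, 5% CO2. Mito-MPS dye was added for 30 min; fluorescence was read at 490/535 nm (monomers) and 540/590 nm (aggregates).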

[6] = qHTS assay to test for compound auto fluorescence at 590 nm (red) in HepG2 cells (AID 720674)
Summary of the method: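 Rose Bengal sodium served as the red fluorophore standard. HepG2 monolayers (overnight attachment, MEM with 10% FBS) were exposed to test compounds for 1 hr at 37 C and read at Ex 540/Em 590 nm.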

[7] = qHTS assay to test for compound auto fluorescence at 460 nm (blue) in HEK293 cells (AID 720678)
Summary of the method: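 HEK293, 2,000 cells/well, 10% dialyzed FBS; attach 4-5 hr 37C; pin compound or DMSO; o/n 37C/5% CO2; fluorescence 405/460 nm; triamterene-equivalent units.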

[8] = qHTS assay to test for compound auto fluorescence at 535 nm (green) in HEK293 cells (AID 720680)
[9] = qHTS assay to test for compound auto fluorescence at 460 nm (blue) in HEK293 cell free culture (AID 720681)
Summary of the method: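 Test compounds were pinned into cell-free culture medium (DMEM with 10% FBS) and fluorescence was read directly at Ex/Em 405/460 nm. Signals were expressed as fluorescence equivalents of triamterene, with DMSO vehicle as control.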

[10] = qHTS assay to test for compound auto fluorescence at 535 nm (green) in HEK293 cell free culture (AID 720682)
Summary of the method: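 Green-channel intensity (Ex/Em 485/535 nm) was recorded from compound-treated wells containing only DMEM with 10% FBS. Fluorescein provided the equivalency standard.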

[11] = qHTS assay to test for compound auto fluorescence at 590 nm (red) in HEK293 cell free culture (AID 720683)
Summary of the method: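 Tox21 10K library compounds were pinned into cell-free DMEM with 10% FBS and fluorescence was read at excitation 540 nm. Activity is expressed as Rose Bengal sodium equivalency.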

[12] = qHTS assay to test for compound auto fluorescence at 590 nm (red) in HepG2 cell free culture (AID 720684)
Summary of the method: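 Readout: intrinsic compound fluorescence at 590 nm emission after 540 nm excitation, scaled to Rose Bengal sodium. Matrix was cell-free MEM with 10% FBS; DMSO vehicle wells served as control.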

[13] = qHTS assay to test for compound auto fluorescence at 460 nm (blue) in HepG2 cell free culture (AID 720685)
Summary of the method: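 Cell-free plates of MEM plus 10% FBS received 23 nL compound or DMSO vehicle; blue-channel (405/460 nm) intensity scored against triamterene as reference fluorophore.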

[14] = qHTS assay to test for compound auto fluorescence at 535 nm (green) in HepG2 cell free culture (AID 720686)
[15] = qHTS assay to test for compound auto fluorescence at 460 nm (blue) in HepG2 cells (AID 720687)
Summary of the method: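 Cells (2,000/well in MEM with 10% FBS) attached overnight at 37 C, then were exposed to compound or DMSO for 1 hr at 37 C, 5% CO2. Fluorescence read at Ex/Em 405/460 nm, expressed as triamterene-equivalent signal.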

[16] = target: Glucocorticoid receptor (Homo sapiens) (UniProt P04150); test: qHTS assay to identify small molecule agonists of the glucocorticoid receptor (GR) signaling pathway (AID 720691; active = well fitted activation curve with a large enough effect in the signal ratio in the repeat runs, not every such curve was filed as active; the % refers to the signal ratio)
Sequence of Glucocorticoid receptor (Homo sapiens) (P04150 whole entry, looked up): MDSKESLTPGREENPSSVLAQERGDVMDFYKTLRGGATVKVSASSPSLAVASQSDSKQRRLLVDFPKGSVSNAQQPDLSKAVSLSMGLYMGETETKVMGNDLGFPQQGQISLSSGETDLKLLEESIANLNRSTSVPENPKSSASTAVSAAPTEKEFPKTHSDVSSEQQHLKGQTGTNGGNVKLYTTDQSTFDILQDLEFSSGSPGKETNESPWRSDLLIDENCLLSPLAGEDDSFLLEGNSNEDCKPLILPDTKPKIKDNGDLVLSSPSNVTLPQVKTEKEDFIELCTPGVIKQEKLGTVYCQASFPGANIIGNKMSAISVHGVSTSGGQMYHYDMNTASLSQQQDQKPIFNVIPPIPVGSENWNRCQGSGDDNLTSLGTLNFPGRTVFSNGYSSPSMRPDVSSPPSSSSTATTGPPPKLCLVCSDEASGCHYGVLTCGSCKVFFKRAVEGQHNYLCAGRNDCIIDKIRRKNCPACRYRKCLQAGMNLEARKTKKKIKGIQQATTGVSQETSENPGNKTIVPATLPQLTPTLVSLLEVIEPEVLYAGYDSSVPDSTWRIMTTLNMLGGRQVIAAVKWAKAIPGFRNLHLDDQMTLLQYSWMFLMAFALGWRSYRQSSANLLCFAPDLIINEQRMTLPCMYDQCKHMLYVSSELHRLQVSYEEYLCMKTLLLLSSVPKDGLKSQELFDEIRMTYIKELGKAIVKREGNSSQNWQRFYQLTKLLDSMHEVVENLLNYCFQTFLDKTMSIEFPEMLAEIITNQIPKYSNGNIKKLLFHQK
Summary of the method: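 HeLa GR-bla reporter line; cells pre-incubated 4 h, compound in DMSO 18 h at 37 C; LiveBLAzer B/G FRET substrate 2 h RT; fluorescence intensity read-out.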

[17] = target: Glucocorticoid receptor (Homo sapiens) (UniProt P04150); test: qHTS assay to identify small molecule antagonists of the glucocorticoid receptor (GR) signaling pathway (AID 720692; active = well fitted inhibition curve with a large enough effect in the signal ratio in the repeat runs, not every such curve was filed as active; the % refers to the signal ratio)
Summary of the method: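 Read-out: beta-lactamase FRET substrate fluorescence, 2 h at room temperature, in HeLa cells stably carrying a GRE-driven bla reporter. Compounds were co-incubated with 5 nM dexamethasone agonist (final) for 18 h at 37 C.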

[18] = qHTS assay to test for compound auto fluorescence at 535 nm (green) in HepG2 cells (AID 720675)
[19] = qHTS assay to test for compound auto fluorescence at 590 nm (red) in HEK293 cells (AID 720679)
Summary of the method: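 Intensity at 540nm excitation and 590nm emission is reported as Rose Bengal sodium-equivalent autofluorescence. Measurements followed overnight exposure (37C, 5% CO2) of HEK293 cells, 2,000 per well, to 23 nL compound.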

[20] = qHTS assay for small molecule agonists of the p53 signaling pathway (AID 651631; calls by dose curve; note: nearly all actives have a fitted effect of over 15% in size)
Summary of the method: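 We treat p53RE-bla HCT-116 cells with compounds for 16 h at 37 °C, add LiveBLAzer B/G FRET substrate for 2 h at room temperature, and measure fluorescence intensity.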

Measured: Potency

CC(=O)OCC(CCn1cnc2cnc(N)nc21)COC(C)=O
inactive: [1] | [2] | [3] | [4] | [5] | [6] | [7] | [8] | [9] | [10] | [11] | [12] | [13] | [14] | [15] | [16] | [17]

OCCCC1CCCCC1
inactive: [1] | [2] | [3] | [4] | [5] | [6] | [18] | [7] | [8] | [9] | [10] | [11] | [12] | [13] | [14] | [15]

CCOC(=O)c1c(C)n(C)c2ccc(O)cc12
active: [5] 7.84 µM
inactive: [1] | [2] | [3] | [4] | [6] | [18] | [7] | [19] | [8] | [9] | [10] | [11] | [12] | [13] | [14] | [15] | [16] | [17]

CC(C)=CCCC(C)CC(=O)O (stereo not drawn)
inactive: [1] | [2] | [3] | [4] | [5] | [6] | [18] | [7] | [19] | [8] | [9] | [10] | [11] | [12] | [13] | [14] | [15] | [16]

COc1cc(C(=O)N2CCCCCCC2)cc(OC)c1OC
inactive: [20] | [1] | [3] | [4] | [6] | [18] | [7] | [8] | [9] | [10] | [11] | [12] | [13] | [14] | [15]

CCCCC/C=C\CCC=O
inactive: [20] | [1] | [3] | [4] | [6] | [18] | [7] | [19] | [8] | [9] | [10] | [11] | [12] | [13] | [14] | [15] | [16] | [17]

COC(=O)CC(C)=O
inactive: [1] | [2] | [3] | [4] | [5] | [6] | [18] | [7] | [19] | [8] | [9] | [10] | [11] | [12] | [13] | [14] | [15] | [16] | [17]

FC1(F)C(F)(F)C(F)(F)C2(F)C(F)(F)C(F)(F)C(F)(F)C(F)(F)C2(F)C1(F)F (stereo not drawn)
inactive: [1] | [2] | [3] | [4] | [5] | [6] | [18] | [7] | [19] | [8] | [9] | [10] | [11] | [12] | [13] | [14] | [15] | [16]

Brc1c(NC2=NCCN2)ccc2nccnc12
inactive: [20] | [2] | [3] | [4] | [7] | [19] | [8] | [9] | [11] | [12] | [13] | [14] | [15] | [16] | [17]

CCc1nccnc1CC
inactive: [20] | [1] | [3] | [4] | [6] | [18] | [7] | [19] | [8] | [9] | [11] | [12] | [13] | [14] | [15]

CCO[Si](CCC1CCC2OC2C1)(OCC)OCC (stereo not drawn)
inactive: [1] | [2] | [3] | [4] | [5] | [6] | [18] | [7] | [19] | [8] | [9] | [10] | [11] | [12] | [13] | [14] | [15] | [16] | [17]

CN1CCC(=C2c3ccccc3CC(=O)c3sccc32)CC1
inactive: [20] | [1] | [3] | [4] | [6] | [7] | [19] | [8] | [9] | [10] | [11] | [12] | [13] | [14] | [15] | [16] | [17]

Cc1cccn2c(=O)c(-c3nnn[nH]3)cnc12
inactive: [20] | [1] | [3] | [4] | [18] | [7] | [19] | [8] | [9] | [10] | [11] | [12] | [13] | [14] | [15] | [16] | [17]
